# Only some compounds are listed: those with a hit (about 31% of all), similar ones and a draw of the others.
# CYP2C9 inh = inhibitors of human CYP2C9; 96,000 compounds, 20% hits; CYP2C9 Supersomes, luciferin-H conversion, luminescence; inhibition, % at 5 µM; P11712;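 active = blocking of liver enzyme CYP2C9 beyond about 50% at 5 µM, limit read from the data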
# CYP2C9 activ = CYP2C9 (human) activation | P11712 | 96,000 compounds, 1.4% hits | activation factor at 5 µM | recombinant CYP2C9, luciferin-H conversion, luminescence; hits give high values; factor 1 = untreated enzyme, 0 = blocked;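 active = activation factor of 2 or more for CYP2C9 at a 5 µM dose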;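 note: 0 = sulfaphenazole-blocked wells and 1 = vehicle-only wells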
# CYP2C19 inh = human CYP2C19 inhibition; CYP2C19 Supersomes, luciferin-H EGE luminescence, 30 min; P33261; 96,000 compounds, 21% hits; AID 778; inhibition, % at 5 µM;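 active = CYP2C19 inhibition above a set limit at 5 µM in the primary screen, cut at about 50% in these data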;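 note: plate controls were negative control wells for no effect and 2.5 mM tranylcypromine positive control for full effect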
# Target sequence (P33261 whole entry, looked up): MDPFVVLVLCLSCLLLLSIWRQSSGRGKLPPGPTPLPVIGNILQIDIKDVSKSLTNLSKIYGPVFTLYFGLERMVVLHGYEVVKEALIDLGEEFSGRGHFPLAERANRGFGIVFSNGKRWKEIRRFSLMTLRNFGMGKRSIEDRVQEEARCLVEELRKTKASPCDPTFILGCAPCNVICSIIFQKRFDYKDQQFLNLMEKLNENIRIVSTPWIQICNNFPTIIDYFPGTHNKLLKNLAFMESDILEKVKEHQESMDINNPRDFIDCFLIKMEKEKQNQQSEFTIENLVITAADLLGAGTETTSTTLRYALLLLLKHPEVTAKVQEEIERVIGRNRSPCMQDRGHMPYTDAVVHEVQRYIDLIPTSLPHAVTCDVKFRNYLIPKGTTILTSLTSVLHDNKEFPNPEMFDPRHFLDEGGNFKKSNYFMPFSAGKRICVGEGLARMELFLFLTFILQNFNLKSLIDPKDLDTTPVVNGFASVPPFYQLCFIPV
# CYP2C19 act = increases human CYP2C19 enzyme activity | P33261 | recombinant CYP2C19, luciferin-H EGE luminescence; hits give high values; 0 = fully inhibited enzyme, 1 = untreated enzyme | activation factor at 5 µM | 96,000 tested, under 10 active;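 active = activation factor of at least 2 at 5 µM in the primary screen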;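 note: 0 = wells with 2.5 mM tranylcypromine and 1 = vehicle-only wells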
# * hit, by the source's call.
SMILES,CYP2C9 inh,CYP2C9 activ,CYP2C19 inh,CYP2C19 act
CCOC(=O)C1=C(C)NC2=C(C(=O)CC(c3ccc(OC)c(OC)c3)C2)C1c1ccc(C)o1 (stereo unspecified),59*,0.4,19,0.8
CC(=O)Nc1ccc(C(=O)CSc2nc3ccccc3n2CC(=O)N2CCCC2)cc1,42,0.6,24,0.8
CC(C)[C@H](NC(=O)NCCc1ccc(Cl)cc1)C(=O)O,12,0.9,-4,1
Cc1n[nH]c(=O)nc1Nc1ccc(O)cc1,-13,1.1,-6,1.1
COC(=O)c1ccc(N2CCOCC2)c(F)c1,42,0.6,36,0.6
O=C(CCc1nc(-c2ccccc2F)no1)NCCN1CCOCC1,11,0.9,17,0.8
COc1ccc(NC(=O)c2ccc(Br)o2)c([N+](=O)[O-])c1,-6,1.1,5,0.9
CCN=C1Sc2nc3ccc(OCC)cc3cc2CN1CCOC,96*,0,91*,0.1
CCN(CC)CCCNC(=O)Cn1nc(-c2ccccc2)ccc1=O,2,1,-8,1.1
Cc1nc(Sc2nnnn2-c2ccccc2)c(C#N)c(C)c1C,11,0.9,59*,0.4
COC(=O)C1CSC(C(=O)OC)N1C(=O)Nc1ccc(Cl)c(Cl)c1 (stereo unspecified),67*,0.3,61*,0.4
Cc1ccc(N(c2ncnc(N)c2[N+](=O)[O-])C2CCCCC2)cc1,43,0.6,7,0.9
O=C(O)CCn1cnc2ccccc2c1=O,-3,1,15,0.8
COc1ccc(C(=O)NCC(=O)OCC(=O)NC(=O)NC2CCCCC2)cc1OC,46,0.5,14,0.9
COCCCNC(=O)COc1ccc(S(=O)(=O)Nc2ccccc2)cc1,48,0.5,23,0.8
CCN(CC)S(=O)(=O)c1cccc(C(=O)Nc2ccc(C#N)cc2)c1,40,0.6,22,0.8
C=CCn1c(-c2csc3ccccc23)n[nH]c1=S,78*,0.2,93*,0.1
Cc1cc(C(=O)NC2CCCc3ccccc32)no1 (stereo unspecified),13,0.9,41,0.6
C=CCOc1c(CNc2ccc(C(=O)O)cc2)cccc1OCC,-10,1.1,0,1
COc1ncnc2c1N[C@@](C)(O)c1c(F)c(F)c(F)c(F)c1S2,29,0.7,86*,0.1
COc1ccccc1CNC(=O)c1ccc(CS(=O)(=O)c2ccccc2OC)o1,52*,0.5,22,0.8
COc1ccc(OCCSc2nnc(-c3ccoc3C)n2C)cc1,72*,0.3,74*,0.3
Cc1nc2c(C)cccn2c1/C(O)=C1\C(=O)C(=O)N(CCN2CCOCC2)C1c1cccs1 (stereo unspecified),6,0.9,32,0.7
COc1ccc(Cl)cc1NC(=O)COc1cccc(-n2cnnn2)c1,-234,3.3*,29,0.7
CCOc1ccccc1NC(=O)CSc1nnnn1Cc1ccccc1,7,0.9,40,0.6
SMILES,CYP2C9 inh,CYP2C9 activ,CYP2C19 inh,CYP2C19 act
COc1ccc(S(=O)(=O)N(C)CC(=O)Nc2ccccc2C(F)(F)F)cc1,-93,1.9,81*,0.2
COc1cccc(-n2c(Cc3cc(=O)[nH]c(=O)[nH]3)nnc2SCC(=O)N2CCCCCC2)c1,8,0.9,-9,1.1
Cc1c(Cl)c(-c2n[nH]c(=S)n2Cc2ccco2)nn1C,32,0.7,31,0.7
c1ccc(C2=Nn3c(nnc3-c3cc(-c4ccccc4)n[nH]3)SC2)cc1,-16,1.2,-15,1.1
CCC1(O)c2ccccc2-c2ncccc21 (stereo unspecified),-4,1,5,1
COc1ccc2c(c1)C(=O)CC(c1ccccc1F)O2 (stereo unspecified),-13,1.1,87*,0.1
CC(C)(C)CC(=O)NCc1ccc(F)cc1,18,0.8,53*,0.5
C=CCSc1nnc2nc3[nH]c4c(C)cccc4c3nn12,3,1,-4,1
Cc1ccc(NC(=O)c2cc([N+](=O)[O-])ccc2NCc2cccnc2)cc1Cl,92*,0.1,85*,0.2
CCC(C)c1ccc(NC(=O)COC(=O)C2=COCCO2)cc1 (stereo unspecified),14,0.9,-6,1.1
CCCCOc1ccccc1NC(=O)Cn1c(-c2nonc2N)nc2ccccc21,70*,0.3,33,0.7
CCOC(=O)c1c(NC(=O)CSc2nncs2)sc(C)c1C,-22,1.2,24,0.8
Cc1ccc(S(=O)(=O)CC(=O)Nc2nc(-c3ccccc3)cs2)cc1,97*,0,85*,0.2
COc1ccc(-c2cc(OC)c3c(C)oc(C)c3c(=O)c2)cc1OC,99*,0,85*,0.2
CCN(CC)c1ccc(/C=N/n2c(=S)[nH]nc(C)c2=O)cc1,-55,1.6,1,1
CCN(CC)c1ccc(CNC23CN4CN(CN(C4)C2)C3)cc1,30,0.7,32,0.7
CCN(Cc1ccncc1)S(=O)(=O)c1ccc(C(C)=O)cc1,87*,0.1,91*,0.1
O=C(c1cc2ccccc2o1)N1CCN=C1SCc1cccnc1,52*,0.5,30,0.7
CCOc1cccc2cc(C(=O)N3CCc4ccccc43)c(=O)oc12,-140,2.4*,-9,1.1
COc1ccc(-n2nnnc2SCC(=O)N2C(C)CCCC2C)c(OC)c1 (stereo unspecified),-87,1.9,75*,0.2
O=[n+]1cc(-c2cccc3ccccc23)n([O-])c2c1CCC2,2,1,-9,1.1
CCN(C(=O)c1coc(=O)c(Br)c1)c1ccc2c(c1)OCO2,62*,0.4,59*,0.4
Cc1ccc(C(=O)Nc2ccc(S(=O)(=O)N3CCc4ccccc43)cc2)o1,74*,0.3,32,0.7
CCOc1ccc(/C=C2\C(=O)c3ccccc3OC2c2ccccc2)cc1 (stereo unspecified),42,0.6,52*,0.5
CC(C)(C)c1ccc(NC(=S)NCc2cccs2)cc1,-29,1.3,36,0.6
SMILES,CYP2C9 inh,CYP2C9 activ,CYP2C19 inh,CYP2C19 act
Cc1ccc(NC(=O)Nc2ccc(F)cc2)nc1,11,0.9,57*,0.4
O=C(Cn1c(=O)oc2cc(S(=O)(=O)N3CCc4ccccc43)ccc21)NC1CCCC1,64*,0.4,21,0.8
Cc1ccc(S(=O)(=O)NCCC(=O)N2CCN(Cc3ccccc3)CC2)cc1,5,0.9,52*,0.5
Cn1c(CCCCCN)nc2ccccc21,63*,0.4,23,0.8
Cc1cc(C)nc(N2CCC(C(=O)Nc3nnc(C)s3)CC2)n1,27,0.7,0,1
COC(=O)CSc1nnc(CNC(=O)Cc2ccccc2)n1-c1ccccc1OC,-12,1.1,-11,1.1
CCOC(=O)c1c(C)c(C(=O)N2CCCCCC2)c(C)n1CC,-10,1.1,67*,0.3
